Source: PubChem BioAssay
Compounds with a hit are over-represented: about 19% of the library has one in this group of screens.
DT40 TDP1 no CPT – qHTS for Inhibitors of human tyrosyl-DNA phosphodiesterase 1 (TDP1): qHTS in cells in absence of CPT | AID 686978, 2013 | DT40 Tdp1-/- hTDP1 cells, no CPT, ATP luminescence, 48 h | 15% of 420,000 active | Potency, µM (highest dose often 46.2 µM), without a hit: top-dose activity change, negative = growth inhibition, usual class: inhibitors; note: potency is the fitted concentration of half-maximal effect; nearly all actives have a fitted effect of over 55% in size
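Growth kinetics read by CellTiter-Glo luminescence after ≥48 hr at 37 °C. Cells: DT40 Tdp1-/- stably carrying human TDP1, 400 per well, compound exposure in the absence of CPT (DMSO vehicle).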
TDP1 cell CPT – growth inhibition of DT40 Tdp1-/-;hTDP1 cells with camptothecin (screen for TDP1 inhibitors). chicken DT40 Tdp1-/-;hTDP1 cells + 20 nM CPT, ATP luminescence, 48 h. Potency, µM (doses to about 46.2 µM), without a hit: at the top dose activity change, negative = growth inhibition, actives largely listed as inhibitors. 12% of 420,000 active. AID 686979; note: potency is the fitted concentration of half-maximal effect; nearly all actives have a fitted effect of over 55% in size
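Chicken DT40 Tdp1-/- cells stably complemented with human TDP1 were seeded at 400 cells/well in medium containing 20 nM camptothecin, exposed to pin-transferred compounds, and grown at 37 °C for at least 48 hr. Viability was read as ATP luminescence.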
IL1B secr inh – inflammasome signaling inhibition, IL-1 beta readout; THP-1 LPS/ATP IL-1B secretion, AlphaLISA, 16 h; stronger effect = lower value; activity change, % at 57.5 µM; 4.7% of 360,000 active; AID 743279; in the data active = activity change below about -50%; inconclusive = mostly about -30% to -49%
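THP-1 cells pretreated 1 hr with compounds (up to 57.5 uM final), then stimulated with LPS (250 ng/mL final) plus ATP (1.25 mM final); secreted IL-1B measured by AlphaLISA after 16 hr, decreased signal indicating inhibition.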
HT1080 IDH1KD tx – kills HT-1080 cells with IDH1 knockdown | HT-1080 IDH1 knockdown viability, ATP luminescence, 48 h | Potency, µM (highest dose often 46.1 µM), without a hit: at the highest dose activity, negative = toxicity, actives largely listed as cytotoxic | 2% of 360,000 active | AID 686971;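 note: potency is the fitted concentration of half-maximal effect; 0% = DMSO wells and -100% = cell-free medium wells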
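Using the IDH1-knockdown HT-1080 line run in the same batch and compound series as the NT line, viability after 48 h at 37 °C was determined by CellTiter-Glo luminescence and expressed as % activity.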
ELG1 repair inh – inhibitors of ELG1-dependent DNA repair in HEK293T cells | HEK293T ELG1-luciferase reporter, luminescence, 16 h; DNA damage induced by 5-fluorouridine | Potency, µM (titrated, usually from 46.1 µM), for inactives: at the top dose activity change, negative = inhibition, most hits filed as inhibitors | 2.3% of 330,000 active | AID 504467; note: potency is the fitted concentration of half-maximal effect; nearly all actives have a fitted effect of over 55% in size
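Overnight (16 hr) co-exposure of 2,000 cells/well to 5-fluorouridine and compound at 37 °C preceded detection. Luciferase was quantified via ONE-Glo luminescence; loss of signal denotes inhibition.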
HT1080-NT tox – kills 2HG-producing HT-1080-NT fibrosarcoma cells. HT-1080-NT fibrosarcoma viability, CellTiter-Glo ATP luminescence, 48 h. Potency, µM (doses to about 46.1 µM), for the others: top-dose activity, negative = less viability, actives largely listed as cytotoxic. 1.6% of 360,000 active;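 note: NT is the 2HG producing partner of a matched IDH1 knockdown line; potency is the fitted concentration of half-maximal effect; 0% = DMSO-treated cells and -100% = media-only wells without cells; nearly all actives have a fitted effect of over 55% in size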
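Luminescent CellTiter-Glo readout after 48 hours of compound exposure at 37 degrees C defined viability of HT-1080-NT cells. Activity was normalized to DMSO wells and cell-free media wells; concentration-response curves were fitted and assigned curve classes.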
* = called active by the depositor; ? = inconclusive; · = not tested or not shown. Unless noted, calls come from the whole dose curve; as a rule, active = well fitted curve in the direction sought with a large enough effect; inconclusive = small, poorly fitted or top-dose-only effect, or another doubt; inactive = no such curve, though single readings can be large; an effect the other way counts as inactive or inconclusive. Unless noted, % is set by controls: 0 for no effect and ±100 for the full control effect.

SMILES	DT40 TDP1 no CPT	TDP1 cell CPT	IL1B secr inh	HT1080 IDH1KD tx	ELG1 repair inh	HT1080-NT tox
O=C(N/N=C/c1[nH]c2ccccc2c1Cl)c1cccc(Br)c1	?	4%	-84*	-1%	?	-7%
CCc1noc(C)c1C(=O)Nc1nc(-c2cc(OC)ccc2OC)cs1	21µM*	?	-11	-16%	16µM*	-18%
O=C1c2ccc(Cl)cc2S(=O)(=O)c2cccc(C(=O)N3CCN(c4ccc(Cl)cn4)CC3)c21	16µM*	13µM*	-93*	?	?	?
O=C(NCc1ccccc1)c1onc(CSc2ccc(Cl)cc2)c1C(=O)NCC1CC1	?	?	-5	6%	6%	3%
O=S(=O)(NCc1nc2cccnc2n1Cc1ccc(F)cc1)c1ccc2c(c1)CCCC2	?	18µM*	·	·	·	·
C[C@H]1CN([C@@H](C)CO)C(=O)CCCn2cc(nn2)CO[C@@H]1CN(C)C(=O)Nc1ccc(-c2cccs2)cc1	1%	-7%	0	23%	·	20%
Cc1cc(C)nc(/N=C(\N)Nc2ccc(C)c([N+](=O)[O-])c2)n1	13µM*	10µM*	-112*	-13%	0%	-4%
Cc1ccc(-n2c(SCCC(C)C)nc3sc4c(c3c2=O)CC(C)(C)OC4)cc1	-9%	-28%	·	·	·	·
Cc1nc(C)c(CC(=O)N2CCc3c([nH]c4ccccc34)C2c2ccccn2)s1 (stereo unspecified)	?	-7%	-14	-10%	?	-14%
Fc1ccc(-c2nc3ccc(Br)cn3c2Cc2cccc(Cl)c2)cc1	?	?	-8	?	·	-29%
COc1cccc(CC2(CO)CCCN(Cc3ccc(-c4ccco4)cc3)C2)c1 (stereo unspecified)	21µM*	23µM*	7	?	12%	?
Nc1ccc(-c2nc3ncccc3o2)cc1	9%	3%	0	2%	?	8%
CON(C)S(=O)(=O)c1cccc(C(=O)Nc2cccc(S(=O)(=O)NC3=NCCCCC3)c2)c1	?	?	-7	-2%	·	-2%
O=[N+]([O-])c1cccc(SSc2cccc([N+](=O)[O-])c2)c1	4.6µM*	3.7µM*	?	18µM*	·	18µM*
COc1ccccc1-c1cnc(C(O)c2ccc(C(C)(C)C)cc2)[nH]1 (stereo unspecified)	18µM*	?	-14	?	·	-7%
C#CCSc1nncn1C(=O)/C=C/c1ccccc1	?	13µM*	-81*	7%	?	?
Cc1ccc(-c2c(CN3CCN(c4cccc(C)c4C)CC3)csc2C)cc1	21µM*	15µM*	·	·	·	·
CC(Oc1cc2oc(=O)c3c(c2cc1Cl)CCCC3)C(=O)NCCN1CCOCC1 (stereo unspecified)	13µM*	?	12	-14%	1%	-3%
Cc1nnc(SCc2cc(=O)[nH]c(/N=C(\N)Nc3ccccc3)n2)s1	21µM*	?	22	18µM*	0%	?
CCN(CC)C(=O)C1CCCN(c2ncnc3c2cnn3-c2ccc(Cl)cc2)C1 (stereo unspecified)	18µM*	?	-54*	-2%	?	-7%
N=C(N)SCc1nc2ccccc2c(=O)n1-c1ccccc1	18µM*	?	?	17%	?	12%
Cc1cc(C)c2nc(N(Cc3cccnc3)C(=O)c3ccc(S(=O)(=O)N(C)C)cc3)sc2c1	18µM*	?	·	·	·	·
CC(=O)N1CCCc2cc(S(=O)(=O)N3CCCC(C(=O)Nc4ccccc4C)C3)ccc21 (stereo unspecified)	-10%	?	14	0%	-1%	7%
CCCCOC(=O)n1c(=S)oc2cc(Cl)ccc21	23µM*	8.2µM*	?	-3%	?	-1%
Fc1ccc(F)c(C2=NNC(=Nc3ccccc3F)SC2)c1	16µM*	?	-8	?	?	?
